Assay results published in PubChem BioAssay (Tox21).
Records with an inconclusive call do not appear. Entries that show only a call come without a potency. A number with no mark means an inactive call. The source made the active and inactive calls. Unless noted, calls follow the shape of the dose curve; as a rule, active = well fitted curve in the direction sought with a large enough effect in the repeat runs; inconclusive = weak or mixed curves; inactive = no such curve, though single readings can be large; an effect the other way counts as inactive or inconclusive.

Assays:
[1] = qHTS assay to identify small molecule agonists of the peroxisome proliferator-activated receptor delta (PPARd) signaling pathway - cell viability counter screen (AID 743211); also: nearly all actives have a fitted effect of over 55% in size; also: potency is read from the fitted curve at half-maximal effect
Summary of the method: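 PPARd-bla HEK293H cells (UAS-beta-lactamase reporter) were treated with compounds for 17 h at 37 C. Viability was then read in the same wells by CellTiter-Glo luminescence after 30 min at room temperature.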

[2] = biological target: Peroxisome proliferator-activated receptor delta (Homo sapiens) (UniProt Q03181); test: qHTS assay to identify small molecule agonists of the peroxisome proliferator-activated receptor delta (PPARd) signaling pathway (AID 743212; calls by dose curve)
Summary of the method: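 Steps: seed PPARd-bla HEK293H cells; incubate 5 h, 37 C, 5% CO2; add compounds in DMSO; incubate, 37 C; add LiveBLAzer B/G FRET substrate; hold 2 h at room temperature; measure fluorescence.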

[3] = qHTS assay to identify small molecule antagonists of the peroxisome proliferator-activated receptor delta (PPARd) signaling pathway - cell viability counter screen (AID 743213); also: nearly all actives have a fitted effect of over 50% in size; also: potency is read from the fitted curve at half-maximal effect
Summary of the method: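 Luminescence from CellTiter-Glo, added after the bla read and incubated 30 min at room temperature, gives viability of HEK293H PPARd-bla cells exposed to compounds for 17 h at 37 C with 300 nM L165041.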

[4] = qHTS assay to identify small molecule agonists of the farnesoid-X-receptor (FXR) signaling pathway - cell viability counter screen (AID 743218); also: nearly all actives have a fitted effect of over 45% in size; also: potency is read from the fitted curve at half-maximal effect
Summary of the method: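 Cells were seeded, left 5 h at 37 C and 5% CO2, then dosed with compound in DMSO for 16 h. After the beta-lactamase FRET read, CellTiter-Glo was added and luminescence measured 30 min later.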

[5] = biological target: Bile acid receptor (Homo sapiens) (UniProt Q96RI1); test: qHTS assay to identify small molecule agonists of the farnesoid-X-receptor (FXR) signaling pathway (AID 743220; active = well fitted activation curve with a large enough effect in the signal ratio in the repeat runs, not every such curve was filed as active; the % refers to the signal ratio)
Summary of the method: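 FXR-UAS-bla HEK 293T cells carrying a UAS-driven beta-lactamase reporter were plated for 5 h at 37C/5% CO2, then exposed to DMSO-dissolved Tox21 10K compounds for 16 h at 37C. A LiveBLAzer B/G FRET substrate was loaded for 2 h at room temperature before fluorescence reading.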

[6] = qHTS assay to identify small molecule agonists of the vitamin D receptor (VDR) signaling pathway - cell viability counter screen (AID 743224); also: nearly all actives have a fitted effect of over 50% in size; also: potency is read from the fitted curve at half-maximal effect
Summary of the method: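 Cells: VDR-bla, 2,000/well, settled 4 h. Treatment: compounds in DMSO, 16 h, 37C/5% CO2. Readout: CellTiter-Glo luminescence after 30 min RT.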

[7] = qHTS assay to identify small molecule agonists of the NFkB signaling pathway - cell viability counter screen (AID 1159515; calls by dose curve; also: nearly all actives have a fitted effect of over 55% in size; also: potency is read from the fitted curve at half-maximal effect)
Summary of the method: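 Cells are seeded (2,000 NFkB-bla ME-180 per well), rested overnight, and dosed with DMSO-dissolved compounds for 5 hr at 37 C. Viability is then read by CellTiter-Glo luminescence after 30 min at room temperature.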

[8] = qHTS assay to identify small molecule agonists of the endoplasmic reticulum stress response signaling pathway - cell viability counter screen (AID 1159517; calls by dose curve; also: nearly all actives have a fitted effect of over 50% in size; also: potency is read from the fitted curve at half-maximal effect)
Summary of the method: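 After overnight attachment, ESRE-bla HeLa cells were treated with Tox21 library compounds for 5 hr. CellTiter-Glo luminescence, read 30 min post-addition at room temperature, reported viability.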

[9] = biological target: Nuclear receptor ROR-gamma (Homo sapiens) (UniProt P51449); test: qHTS assay to identify small molecule antagonists of the retinoid-related orphan receptor gamma (ROR-gamma) signaling pathway (AID 1159521; also: nearly all actives have a fitted effect of over 50% in size; also: potency is read from the fitted curve at half-maximal effect;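 as to activity change, negative = inhibition: CHO cells with doxycycline inducible ROR-gamma driving an RORE luciferase reporter; top concentration of the series differs between compounds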)
Summary of the method: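 Tet-on RORγ CHO cells carrying a ROR response element–luciferase reporter were pretreated with compounds for 2 h, then induced with 1 uM (final) doxycycline hyclate for 16 h at 37 C. Antagonism was read as decreased ONE-Glo luminescence.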

[10] = biological target: Peroxisome proliferator-activated receptor delta (Homo sapiens) (UniProt Q03181); test: qHTS assay to identify small molecule antagonists of the peroxisome proliferator-activated receptor delta (PPARd) signaling pathway (AID 743215; active = well fitted inhibition curve with a large enough effect in the signal ratio in the repeat runs, not every such curve was filed as active; the % refers to the signal ratio;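 also: cells stimulated with agonist L165041 at 300 nM final during compound exposure; series mostly up to about 62 µM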)
Summary of the method: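 Cells: HEK293H with a UAS-driven beta-lactamase reporter responsive to PPARd. Compounds were co-added with L165041 (300 nM, final) and incubated 17 h at 37 C before a 2 h room-temperature FRET substrate step and fluorescence reading.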

[11] = qHTS assay to identify small molecule antagonists of the farnesoid-X-receptor (FXR) signaling pathway - cell viability counter screen (AID 743221; active = well fitted cell-killing curve with a large enough effect in the repeat runs, not every such curve was filed as active; also: nearly all actives have a fitted effect of over 50% in size; also: potency is read from the fitted curve at half-maximal effect)
Summary of the method: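 FXR-UAS-bla HEK 293T cells were treated with test compounds plus chenodeoxycholic acid (50 uM final) for 16 h at 37 C. Cell viability in the same wells was then read as CellTiter-Glo luminescence after 30 min at room temperature.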

[12] = biological target: Vitamin D3 receptor (Homo sapiens) (UniProt P11473); test: qHTS assay to identify small molecule agonists of the vitamin D receptor (VDR) signaling pathway (AID 743222; calls by dose curve; also: potency is read from the fitted curve at half-maximal effect)
Summary of the method: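 Cells carrying a VDR-driven beta-lactamase reporter are seeded at 2,000 per well and rested 4 h. Compounds in DMSO are added for 16 h at 37C, and FRET substrate fluorescence is measured after 2 h at room temperature.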

[13] = biological target: Vitamin D3 receptor (Homo sapiens) (UniProt P11473); test: qHTS assay to identify small molecule antagonists of the vitamin D receptor (VDR) signaling pathway (AID 743223; active = well fitted inhibition curve with a large enough effect in the signal ratio in the repeat runs, not every such curve was filed as active; the % refers to the signal ratio)
Summary of the method: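 VDR-bla cells were plated, incubated 4 h at 37C, then given compound and 1alpha,25-dihydroxyvitamin D3 (3 nM final). After 16 h at 37C, LiveBLAzer B/G FRET substrate was added for 2 h at room temperature and fluorescence read.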

[14] = qHTS assay to identify small molecule agonists of the AP-1 signaling pathway - cell viability counter screen (AID 1159525; calls by dose curve; also: nearly all actives have a fitted effect of over 55% in size; also: potency is read from the fitted curve at half-maximal effect)
Summary of the method: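 Intracellular ATP by Cell Titer Glo luminescence (30 min, RT) in the same ME-180 AP-1-bla wells after the 5 h compound exposure at 37 °C. Normalised to tetra n-octyl ammonium bromide and DMSO controls.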

[15] = biological target: Retinoic acid receptor RXR-alpha (Homo sapiens) (UniProt P19793); test: qHTS assay to identify small molecule agonists of the RXR signaling pathway (AID 1159527; calls by dose curve; also: nearly all actives have a fitted effect of over 35% in size)
Summary of the method: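 GeneBLAzer RXR-alpha-UAS-bla HEK 293T cells in medium with 2% charcoal-stripped FBS, pre-incubated 5 hr at 37 C, then exposed to compounds 16 hr. Beta-lactamase reporter read by FRET substrate, 2 hr room temperature, 460/530 nm emission.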

[16] = qHTS assay to identify small molecule antagonists of the retinoid-related orphan receptor gamma (ROR-gamma) signaling pathway - cell viability counter screen (AID 1159520); also: nearly all actives have a fitted effect of over 50% in size
Summary of the method: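 Cytotoxicity was read from cellular ATP (CellTiter-Glo luminescence) after 16 hr at 37 C with 1 uM doxycycline induction. The inducer was added 2 hr after compound transfer to Tet-on ROR gamma CHO cells.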

[17] = qHTS assay to identify small molecule agonists of the AP-1 signaling pathway (AID 1159526; calls by dose curve)
[18] = qHTS assay to identify small molecule antagonists of the vitamin D receptor (VDR) signaling pathway - cell viability counter screen (AID 743225); also: nearly all actives have a fitted effect of over 50% in size
Summary of the method: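 VDR-bla HEK 293T cells, 4 h pre-incubation at 37C, then compound plus 1-alpha,25-dihydroxyvitamin D3 (3 nM final) for 16 h. After the beta-lactamase FRET read, CellTiter-Glo was added to the same wells; luminescence after 30 min at room temperature.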

[19] = biological target: Bile acid receptor (Homo sapiens) (UniProt Q96RI1); test: qHTS assay to identify small molecule antagonists of the farnesoid-X-receptor (FXR) signaling pathway (AID 743217; active = well fitted inhibition curve with a large enough effect in the signal ratio in the repeat runs, not every such curve was filed as active; the % refers to the signal ratio)
Summary of the method: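 Cells carrying a UAS-driven beta-lactamase reporter (GeneBLAzer FXR-UAS-bla HEK 293T) were plated and rested 5 h at 37 °C. Compounds in DMSO were added alongside chenodeoxycholic acid agonist at 50 uM final and left 16 h at 37 °C before FRET substrate readout.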

Sequence of Vitamin D3 receptor (Homo sapiens) (P11473 whole entry, looked up): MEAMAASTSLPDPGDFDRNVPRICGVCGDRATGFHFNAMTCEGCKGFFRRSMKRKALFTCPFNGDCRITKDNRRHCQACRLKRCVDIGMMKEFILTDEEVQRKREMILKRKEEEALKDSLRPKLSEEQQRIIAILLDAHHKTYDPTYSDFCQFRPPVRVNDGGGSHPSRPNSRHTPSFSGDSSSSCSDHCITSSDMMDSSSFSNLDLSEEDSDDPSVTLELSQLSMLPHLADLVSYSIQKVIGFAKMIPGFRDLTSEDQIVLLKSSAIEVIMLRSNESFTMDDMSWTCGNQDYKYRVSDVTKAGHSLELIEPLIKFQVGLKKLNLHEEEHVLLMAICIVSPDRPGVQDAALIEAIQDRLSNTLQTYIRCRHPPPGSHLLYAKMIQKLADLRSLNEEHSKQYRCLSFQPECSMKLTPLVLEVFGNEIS
Sequence of Peroxisome proliferator-activated receptor delta (Homo sapiens) (Q03181 whole entry, looked up): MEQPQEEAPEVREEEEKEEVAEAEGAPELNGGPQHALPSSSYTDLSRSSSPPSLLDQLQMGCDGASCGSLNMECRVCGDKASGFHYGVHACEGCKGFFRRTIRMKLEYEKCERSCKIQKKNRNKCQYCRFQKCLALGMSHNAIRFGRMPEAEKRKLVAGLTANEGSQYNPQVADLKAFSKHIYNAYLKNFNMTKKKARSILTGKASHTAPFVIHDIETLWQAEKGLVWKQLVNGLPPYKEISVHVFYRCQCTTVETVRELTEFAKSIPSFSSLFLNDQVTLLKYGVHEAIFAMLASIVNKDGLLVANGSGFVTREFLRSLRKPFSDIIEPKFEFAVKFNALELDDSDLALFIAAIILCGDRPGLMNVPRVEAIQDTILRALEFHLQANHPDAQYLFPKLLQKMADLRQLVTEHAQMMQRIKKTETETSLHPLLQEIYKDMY
Sequence of Retinoic acid receptor RXR-alpha (Homo sapiens) (P19793 whole entry, looked up): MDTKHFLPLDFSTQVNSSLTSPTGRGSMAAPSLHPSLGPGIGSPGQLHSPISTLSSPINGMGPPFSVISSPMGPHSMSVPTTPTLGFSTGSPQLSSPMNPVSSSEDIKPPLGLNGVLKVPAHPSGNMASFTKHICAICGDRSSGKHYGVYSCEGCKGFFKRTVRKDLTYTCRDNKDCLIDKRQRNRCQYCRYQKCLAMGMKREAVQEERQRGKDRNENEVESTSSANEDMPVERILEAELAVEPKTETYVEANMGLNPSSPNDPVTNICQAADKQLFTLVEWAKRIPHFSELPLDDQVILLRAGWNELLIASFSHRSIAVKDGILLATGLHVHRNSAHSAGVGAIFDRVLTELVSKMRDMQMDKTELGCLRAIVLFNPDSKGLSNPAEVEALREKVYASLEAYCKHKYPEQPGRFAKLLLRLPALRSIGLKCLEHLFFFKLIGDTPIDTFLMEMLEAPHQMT
Sequence of Bile acid receptor (Homo sapiens) (Q96RI1 whole entry, looked up): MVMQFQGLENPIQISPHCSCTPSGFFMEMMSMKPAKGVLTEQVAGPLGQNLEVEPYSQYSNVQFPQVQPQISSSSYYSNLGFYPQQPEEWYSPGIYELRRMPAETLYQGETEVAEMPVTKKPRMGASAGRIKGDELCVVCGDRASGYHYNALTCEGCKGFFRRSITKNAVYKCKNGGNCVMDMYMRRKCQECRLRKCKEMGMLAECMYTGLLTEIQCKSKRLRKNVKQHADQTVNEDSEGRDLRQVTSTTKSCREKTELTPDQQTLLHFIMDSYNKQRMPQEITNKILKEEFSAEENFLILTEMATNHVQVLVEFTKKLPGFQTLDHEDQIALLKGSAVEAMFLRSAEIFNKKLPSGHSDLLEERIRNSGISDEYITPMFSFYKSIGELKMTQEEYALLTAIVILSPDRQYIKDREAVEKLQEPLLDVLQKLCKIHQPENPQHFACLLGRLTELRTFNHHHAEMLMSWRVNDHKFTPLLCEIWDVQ

CC(C)(C)NC(=O)[C@@H]1C[C@@H]2CCCC[C@@H]2CN1C[C@@H](O)[C@H](Cc1ccccc1)NC(=O)[C@H](CC(N)=O)NC(=O)c1ccc2ccccc2n1
Potency [1]: 35.1 µM (active) | Potency [2]: inactive | Potency [3]: 44.2 µM (active) | Potency [4]: 55.7 µM (active) | Potency [5]: inactive | Potency [6]: 44.2 µM (active) | Potency [7]: 55.7 µM (active) | Potency [8]: 49.6 µM (active) | Potency [9]: 55.2 µM (active)

CO[Si](CCCNc1ccccc1)(OC)OC
Potency [2]: inactive | Potency [3]: inactive | Potency [10]: inactive | Potency [4]: inactive | Potency [5]: inactive | Potency [11]: inactive | Potency [12]: inactive | Potency [13]: inactive | Potency [6]: inactive | Potency [7]: inactive | Potency [8]: inactive | Potency [9]: inactive | Potency [14]: inactive | Potency [15]: inactive

CSc1cnc(C)cn1
Potency [1]: inactive | Potency [2]: inactive | Potency [3]: inactive | Potency [10]: inactive | Potency [4]: inactive | Potency [11]: inactive | Potency [6]: inactive | Potency [7]: inactive | Potency [16]: inactive | Potency [9]: inactive | Potency [14]: inactive | Potency [17]: inactive

C=C(C)C(=O)OCC[N+](C)(C)C
Potency [1]: inactive | Potency [2]: inactive | Potency [3]: inactive | Potency [4]: inactive | Potency [11]: inactive | Potency [6]: inactive | Potency [18]: inactive | Potency [7]: inactive | Potency [16]: inactive | Potency [9]: inactive | Potency [14]: inactive | Potency [15]: inactive

CC(NN)c1ccccc1 (stereo not given)
Potency [1]: inactive | Potency [3]: inactive | Potency [4]: inactive | Potency [13]: inactive | Potency [6]: inactive | Potency [18]: inactive | Potency [7]: inactive | activity, negative = cytotoxicity [16]: 0.565% [at 19 µM] | activity change, negative = inhibition [9]: -0.108% [at 19 µM] | viability change, negative = cytotoxic [14]: 4.35% [at 15.8 µM] | activation [17]: -4.49% [at 15.8 µM] | activation [15]: -0.0243% [at 15.8 µM]

CCC(Cl)C(Cl)C(Cl)CC(Cl)C(Cl)C(C)Cl (stereo not given)
Potency [5]: inactive | Potency [12]: inactive | Potency [13]: inactive | Potency [6]: 38.9 µM (active) | Potency [7]: inactive | Potency [8]: inactive | Potency [14]: inactive | Potency [17]: inactive

Cc1[nH]cnc1C[C@H]1CCc2c(C)c3ccccc3n2C1=O
Potency [10]: inactive | Potency [19]: inactive | Potency [11]: inactive | Potency [12]: inactive | Potency [7]: inactive | Potency [8]: inactive | Potency [9]: 23.7 µM (active) | Potency [14]: inactive

COC(=O)c1cc(Cl)ccc1OC
Potency [1]: inactive | Potency [2]: inactive | Potency [3]: inactive | Potency [10]: inactive | Potency [11]: inactive | Potency [12]: inactive | Potency [13]: inactive | Potency [6]: inactive | Potency [18]: inactive | Potency [7]: inactive | Potency [16]: inactive | Potency [9]: inactive | Potency [14]: inactive | Potency [17]: inactive | Potency [15]: inactive

CCCCCOc1ccccc1/C(=C\SC)n1ccnc1
Potency [6]: inactive | Potency [18]: inactive | Potency [7]: inactive | Potency [8]: inactive | Potency [9]: 13.3 µM (active) | Potency [14]: inactive

CCN(Cc1cccnc1)C(=O)c1cccc(Cl)c1[C@]1(C)C(=O)N(Cc2ccc(OC)cc2OC)c2ccc(Cl)cc21
Potency [3]: 5.13 µM (active) | Potency [4]: 3.63 µM (active) | Potency [11]: 11.5 µM (active) | Potency [12]: 45.8 µM (active) | Potency [7]: inactive | Potency [8]: inactive | Potency [9]: 9.05 µM (active) | Potency [14]: inactive

CCCCCCCCOc1ccccc1C(=O)Nc1ccc(C(=O)OCC[N+](C)(CC)CC)cc1
Potency [1]: 26.6 µM (active) | Potency [4]: inactive | Potency [5]: inactive | Potency [12]: inactive | Potency [13]: inactive | Potency [6]: inactive | Potency [7]: 12 µM (active) | Potency [8]: inactive | Potency [9]: inactive | Potency [14]: 26.8 µM (active)

Cc1cc2c(cc1C(F)(F)F)N(C(=O)Nc1ccc(Oc3cccnc3C)nc1)CC2
Potency [1]: 44.3 µM (active) | Potency [2]: inactive | Potency [3]: 19.8 µM (active) | Potency [4]: 35.2 µM (active) | Potency [5]: inactive | Potency [11]: inactive | Potency [12]: inactive | Potency [6]: 31.4 µM (active) | Potency [18]: inactive | Potency [7]: inactive | Potency [8]: inactive
